# Laboratory results taken from PubChem BioAssay AID1963319 (National Center for Advancing Translational Sciences (NCATS), 2024).
# Among all 1,300 compounds or so, about 120 (9.2%) were called active. Not shown: some 35% with an inconclusive outcome. The call rests on the fitted dose curve; in most records, active means well fitted activation curve with a large enough effect; inconclusive means small, poorly fitted or top-dose-only effect; inactive means flat fitted curve, though single readings scatter. These entries were drawn from the full list. Where a call stands in place of a potency, no number is given.
# Molecular target: Luciferin 4-monooxygenase (Photinus pyralis) (UniProt P08659)
# Test: Firefly luciferase (FLuc-C-HiBiT) SDR gain of signal screen - plus ATP;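 further: signal reports ligand binding via conformational change of the enzyme rather than luciferase catalysis; nearly all actives have a fitted effect of over 55% in size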
# Settings: purified FLuc-C-HiBiT + ATP, HiBiT complementation luminescence; series mostly up to 32.7 µM
# Excerpt: PI: James Inglese Ph.D. National Center for Advancing Translational Sciences (NCATS), National Institute of Health (NIH), Maryland Discovery and optimization of novel protein-binding ligands underlies many of the methods and applications of biology, drug discovery, clinical diagnostics, and environmental toxicology. Assays for detecting the interaction of, for example, a molecule with a macromolecular target also referred to here as the target of interest (TOI) is dependent on a compatible output technology. Depending on the nature and knowledge surrounding the TOI, whether a receptor, enzyme, regulatory subunit or scaffold, or a sequence-defined nucleic acid folded into a complex tertiary structure, assay strategies can vary widely. Here we exploit ligand-biased changes in the structural dynamics of the target protein to control reporter alpha complementation allowing a non-competitive, non-functional, non-separation measure of ligand-target interaction. […] Using a chemical library of >1,200 compounds enriched for scaffolds known to be associated with the inhibition of firefly luciferase (FLuc) activity (PubChem AIDs 2309) we first illustrate and compare the Structural Dynamics Response (SDR) assay vs. the standard functional FLuc enzyme assay (2). Secondly, we show the specificity and sensitivity of the SDR for the Abelson tyrosine kinase (ABL1) compared to the serine/threonine protein kinase A, using an enriched chemical library of 128 compounds selected, in part, for activity annotated with ABL1 kinase activity using the Pharos database (3). References: (1) A. S. Dixon et al., NanoLuc Complementation Reporter Optimized for Accurate Measurement of Protein Interactions in Cells. ACS Chem Biol 11, 400-408 (2016). […] Chemistry & Biology, 19, 1060 - 1072 (2012). (3) K. J. Kelleher et al., Pharos 2023: an integrated resource for the understudied human proteome. Nucleic Acids Res 51, D1405-D1416 (2023).
# 1. Reagent. Dispense 4 uL FLuc-C-HiBiT enzyme-buffer solution per well at a final enzyme concentration of 10 nM with or without 10 uM ATP into columns 2-48 of white, solid bottom medium bind 1536-well plates (Greiner Bio-One) by BioRaptr 2. Dispense respective buffer without enzyme at 4 uL/well in column 1 of assay plates. 2. Compounds. Library compounds and PTC124 control added at 23 nL per well, transfer by Pin Tool. 3. Incubation. Incubate enzyme and compounds at room temperature for >30 min, protect from light. 4. Reagent. (SDR assay) Add 3 uL/well of Nano-Glo HiBiT reagent (Promega) to assay plates for SDR assay with ATP. 5. Incubation. Incubate enzyme and substrate or detection reagent at room temperature for 5-10 min, protect from light. 6. Detector. HiBiT SDR assay measured using CCD-based camera (ViewLux) with settings as follows: Exposure, 1 sec; Gain, High; Speed, Slow; Binning, 2X. REFERENCES: Inglese J, Shamu CE and Guy RK, Reporting data from high throughput screening of small molecule libraries, Nature Chemical Biology, 2007, 3(8): 438-441. doi.org/10.1038/nchembio0807-438.
# Potency means the concentration at half of the fitted maximal effect.
# Luciferin 4-monooxygenase (Photinus pyralis), sequence (P08659 whole entry, looked up): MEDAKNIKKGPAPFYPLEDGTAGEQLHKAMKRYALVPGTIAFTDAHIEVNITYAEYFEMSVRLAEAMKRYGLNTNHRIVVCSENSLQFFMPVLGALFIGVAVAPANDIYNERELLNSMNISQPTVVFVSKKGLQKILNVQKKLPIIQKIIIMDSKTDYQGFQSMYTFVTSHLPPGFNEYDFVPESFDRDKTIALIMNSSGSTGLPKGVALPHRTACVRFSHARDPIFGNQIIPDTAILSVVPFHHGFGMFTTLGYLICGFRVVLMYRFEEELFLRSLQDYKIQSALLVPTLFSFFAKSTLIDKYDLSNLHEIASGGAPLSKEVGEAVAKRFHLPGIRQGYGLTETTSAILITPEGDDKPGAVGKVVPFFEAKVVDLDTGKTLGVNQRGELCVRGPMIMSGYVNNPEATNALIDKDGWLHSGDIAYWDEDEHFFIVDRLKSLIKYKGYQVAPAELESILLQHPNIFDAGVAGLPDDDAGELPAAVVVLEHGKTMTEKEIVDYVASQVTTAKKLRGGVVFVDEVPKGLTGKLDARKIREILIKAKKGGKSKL
row,SMILES,Potency
1,C[S+](=O)([O-])CCn1ncc2cc(OCc3cccc(-c4ccccc4)c3)ccc21,inactive
2,CNc1nc(C(=O)NCc2ccc3[nH]c(-c4ccc(F)cc4)c(C)c3c2)cs1,inactive
3,OCCN1CCN(c2nc(N3CCCCC3)c3cnn(-c4ccc(Cl)cc4)c3n2)CC1,inactive
4,O=C(COc1ccc(Cl)cc1)Nc1ccc(-c2nc3cc(Cl)ccc3o2)c(O)c1,inactive
5,Cc1ccc(Nc2c(-c3ccc(N(C)C)cc3)nc3nc[nH]n23)cc1,inactive
6,Cc1ccc(Cl)cc1-n1ncc2c(N3CCC(C(N)=O)CC3)ncnc21,inactive
7,COc1ccc(-c2nc3ccccc3s2)cc1NC(=O)COc1ccccc1C,inactive
8,CC(C)C(=O)Nc1cc(-c2nc3ccccc3s2)ccc1Cl,inactive
9,OC1(CN2CCCCC2)CCN(c2nc3ccccc3s2)C1 (centres undefined),inactive
10,Cc1ccc(C(=O)Nc2ccc(-c3nc4ccccc4s3)c(O)c2)cc1,inactive
11,Cc1ccc(-c2nnc(SCc3ccccc3C)o2)cc1,inactive
12,CC(=O)Oc1ccccc1C(=O)Nc1ccc(-c2nc3ccc(C)cc3s2)cc1,inactive
13,Cc1cccc(-c2cccc(NC(=O)C3CCCN(C(=O)CC(F)(F)F)C3)c2)c1 (centres undefined),inactive
14,CCc1cccc(NC(=O)c2cc(-c3ccccc3)n[nH]2)c1,inactive
15,Fc1ccc(Nc2nc(-c3ccccc3F)no2)cc1,inactive
16,Cc1ccc(-c2nc(C(=O)N(C)Cc3ccccc3)no2)cc1,inactive
17,Cc1cc(C)n(CCC(=O)N2CCC(Cc3noc(C4CC4)n3)C2)n1 (centres undefined),inactive
18,Cc1nn(-c2ccc(C(C)C)cc2)c(C)c1[C@@H]1C=C[C@@H](NC(=O)CC2(CC(=O)O)CCCC2)C1,inactive
19,Cc1nn(-c2ccc(C(C)C)cc2)c(C)c1[C@@H]1C=C[C@@H](NC(=S)NCC(C)C)C1,inactive
20,OCc1cccc(-c2cc3c(cn2)CN(Cc2ccccc2)CCN3)c1,inactive
21,Oc1ccc(-c2nc(C3CC3)nc3c2CCN(Cc2cccc(F)c2)CC3)cc1,inactive
22,CN1CCN(C[C@@H]2CN(C(=O)CCCc3ccccc3)C[C@@H]2CO)CC1,inactive

row,SMILES,Potency
1,O=C(/C=C/c1ccccc1)Nc1cc(-c2nc3cc(Cl)ccc3o2)ccc1Cl,inactive
2,Oc1cccc(-c2cc3c(cn2)CN(Cc2cccnc2)CCN3)c1,inactive
3,O=C(CSc1ccc(F)cc1)Nc1ccccc1-c1nc2ccccc2s1,inactive
4,CN1c2cc(C(=O)Nc3ccccc3)ccc2C(=O)N2CCCCCC21 (centres undefined),inactive
5,Cc1cccc(C(=O)Nc2ccc(-c3nc4ccccc4s3)c(C)c2)c1,inactive
6,O=C(NC1CCN(c2cc(-c3ccc(F)cc3)[nH]n2)C1)c1cc2ccccc2[nH]1 (centres undefined),inactive
7,CC(=O)c1ccc(NC(=O)CSc2nnc(NC(=O)Nc3ccccc3)s2)cc1,inactive
8,COc1cc(F)ccc1-c1ccc(COc2ccc3c(cnn3CCC(=O)O)c2)cc1,inactive
9,Cc1ccc2cc(CN3CCN(CC(N)=O)CC3)c(-c3cccs3)nc2c1,inactive
10,COc1cccc(-c2nc3ccc(-c4ccc5c(c4)OCO5)cc3o2)c1OC,inactive
11,CC(=O)Nc1ccc(NC(=O)CCCc2nc(-c3ccc(C(C)(C)C)cc3)no2)cc1,inactive
12,CC(=O)c1nn(-c2ccc(OC(F)(F)F)cc2)nc1Nc1ccccc1,inactive
13,Cc1nn(-c2ccc(C(C)(C)C)cc2)c(C)c1[C@@H]1C=C[C@@H](NC(=O)c2ccco2)C1,inactive
14,O=C(Nc1ccccc1)c1nc2c(o1)CCN(Cc1cccc(Cl)c1)CC2,inactive
15,COc1ccccc1OC1(C(=O)O)CCN(c2ncnc3nc[nH]c23)CC1,inactive
16,CCNC(=O)C1C(c2cccc(NC(=O)c3ccc(OC)cc3)c2)OC(=O)N1Cc1ccc(C)cc1 (centres undefined),3.94 µM (active)
17,CCOC(=O)C1CCN(C(=O)c2cccc3c2CCN3C(=O)Nc2ccccc2)CC1,3.13 µM (active)
18,Cc1nn(-c2ccc(C(C)C)cc2)c(C)c1[C@@H]1C=C[C@@H](NC(=O)Nc2ccccc2)C1,inactive
19,COc1ccc(-c2cc(N3CCCC(NC(=O)c4ccsc4)C3)n[nH]2)cc1 (centres undefined),inactive
20,OCC1CCCN(c2ncnc3c2cnn3-c2ccccc2)C1 (centres undefined),0.785 µM (active)
21,COc1ccc(C(=O)Nc2onc3c2CCCC3)cc1,3.94 µM (active)
22,COc1ccc(CC(=O)Nc2ccc(-c3nc4ccccc4s3)c(C)c2)cc1,inactive
